Compound activity deposited in PubChem BioAssay by National Center for Advancing Translational Sciences (NCATS).
HP1b binding inh: HTS for Inhibitors of HP1-beta Chromodomain Interactions with Methylated Histone Tails. Chromobox protein homolog 1 (Homo sapiens), P83916. AlphaScreen HP1-beta / biotin-H3K9me3 peptide binding. Potency, µM (series often up to 114 µM), for the others: at the top dose activity change, negative = inhibition, actives largely listed as inhibitors. 0.56% of 390,000 active. AID 540317, 2011; further: potency means the concentration at half of the fitted maximal effect; nearly all actives have a fitted effect of over 70% in size
Target sequence (P83916 whole entry, looked up): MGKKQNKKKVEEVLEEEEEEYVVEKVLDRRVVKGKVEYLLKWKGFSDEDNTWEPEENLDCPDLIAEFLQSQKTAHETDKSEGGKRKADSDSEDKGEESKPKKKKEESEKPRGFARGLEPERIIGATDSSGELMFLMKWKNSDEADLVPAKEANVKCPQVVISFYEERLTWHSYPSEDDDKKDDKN
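Compound inhibition of the preformed complex between 50 nM HP1-beta and 50 nM biotinylated H3K9me3 peptide was read by AlphaScreen. Buffer was PBS pH 7.4 with 0.01% Tween-20. Incubations ran 30 min at room temperature, with 10 ug/mL donor/acceptor beads.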
JMJD2A Tudor: qHTS Assay for Inhibitors of JMJD2A-Tudor Domain; AlphaScreen JMJD2A-Tudor / H3K4me3 peptide binding; Potency, µM (top dose mostly 114 µM), inactives show at the highest dose activity change, negative = inhibition, most hits filed as inhibitors; 4.4% of 390,000 active; further: potency means the concentration at half of the fitted maximal effect; on the % scale 0 is the no-effect control and ±100 the full control effect; nearly all actives have a fitted effect of over 50% in size
GCN5L2 inh: qHTS Assay for Inhibitors of GCN5L2. 0.21% of 390,000 active. Histone acetyltransferase KAT2A (Homo sapiens), Q92830. GCN5L2 HAT assay, ThioGlo1 CoA-SH fluorescence. Potency, µM (titrated, usually from 58.9 µM), without a hit: top-dose activity change, negative = inhibition, most hits filed as inhibitors; further: potency means the concentration at half of the fitted maximal effect; on the % scale 0 is the no-effect control and ±100 the full control effect
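GCN5L2 (20 nM) in 50mM HEPES pH 7.5, 0.1mM EDTA, 0.01% Tween-20 preincubated 15 min with compounds at room temperature. Reaction started with H3(1-25) 75uM, acetyl-CoA 70uM, ThioGlo1 50uM; CoA-thiol fluorescence (Ex340/Em540) read at 0 and 20 min.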
PLK1 PBD inh: qHTS for Inhibitors of PLK1-PDB (polo-like kinase 1 - polo-box domain): Primary Screen. 2.8% of 360,000 active. AID 720504, 2013. Plk1 PBD binding of FITC phosphopeptide, fluorescence polarization. Serine/threonine-protein kinase PLK1 (Homo sapiens), P53350. Potency, µM, for inactives: max response, negative = inhibition, hits mostly inhibitors; further: potency means the concentration at half of the fitted maximal effect; series mostly up to about 57 µM; on the % scale 0 is the no-effect control and ±100 the full control effect; nearly all actives have a fitted effect of over 65% in size
PI5P4K alpha inh: qHTS for Inhibitors of phosphatidylinositol 5-phosphate 4-kinase (PI5P4K); max response, %; 1.2% of 330,000 active; PI5P4Kalpha enzyme, ADP-Glo luminescence, 60 min; stronger effect = lower value; active means max response of -50% or lower; inconclusive means between -30% and -50%; inactive means -30% or higher; further: value at the top dose of about 77 µM; on the % scale 0 is the no-effect control and ±100 the full control effect
Target sequence (P48426 whole entry, looked up): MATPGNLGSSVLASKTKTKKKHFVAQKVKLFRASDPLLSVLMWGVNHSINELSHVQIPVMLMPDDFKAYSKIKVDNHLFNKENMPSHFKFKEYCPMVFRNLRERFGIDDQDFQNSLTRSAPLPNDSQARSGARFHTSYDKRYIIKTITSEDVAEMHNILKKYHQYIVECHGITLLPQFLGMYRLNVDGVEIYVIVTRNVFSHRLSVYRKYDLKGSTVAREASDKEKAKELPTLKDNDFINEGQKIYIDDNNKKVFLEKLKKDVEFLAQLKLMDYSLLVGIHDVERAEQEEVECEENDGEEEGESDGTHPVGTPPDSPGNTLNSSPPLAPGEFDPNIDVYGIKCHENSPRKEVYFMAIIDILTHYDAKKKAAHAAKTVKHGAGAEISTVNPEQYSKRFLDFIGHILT
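qHTS, 1536-well: enzyme/substrate mix, compound by pin tool, 5 microM ATP final; RT 60 min; ADP-Glo reagents 1 (45 min) then 2 (30 min); luminescence.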
BAZ2B inh: qHTS Assay for Inhibitors of BAZ2B | AID 504333, 2011 | AlphaScreen BAZ2B-H3K14Ac peptide displacement | Potency, µM (titrated, usually from 114 µM), for inactives: top-dose activity change, negative = inhibition, most hits filed as inhibitors | 4.4% of 360,000 active | Bromodomain adjacent to zinc finger domain protein 2B (Homo sapiens), Q9UIF8; further: potency means the concentration at half of the fitted maximal effect; on the % scale 0 is the no-effect control and ±100 the full control effect; nearly all actives have a fitted effect of over 60% in size
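Multi-concentration screen (max 110 uM) measuring displacement of acetylated histone H3 peptide from BAZ2B by AlphaScreen, using 50 nM protein, 50 nM peptide and 10 ug/mL streptavidin donor plus Ni-chelate acceptor beads.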
Active calls of the source: *; ? = inconclusive; / = no result given; [ ] = dose if it differs, or a comment. Shown are actives, neighbours in structure and some others; about 7% of the full set was active somewhere. Unless noted, the call rests on the fitted dose curve; in most records, active means well fitted curve in the direction sought with a large enough effect; inconclusive means small, poorly fitted or top-dose-only effect, or another doubt; inactive means no such curve, though single readings can be large; an effect the other way counts as inactive or inconclusive.

SMILES	HP1b binding inh	JMJD2A Tudor	GCN5L2 inh	PLK1 PBD inh	PI5P4K alpha inh	BAZ2B inh
C#CCOCCOCCOCCNc1nc(N2CCN(C(=O)C([C@@H](C)O)n3cc([C@@H](N)CCCCN)nn3)CC2)nc(N2CCN(C(=O)[C@H](CCC(=O)O)n3cc([C@@H](N)[C@H](C)CC)nn3)CC2)n1 (stereo partly specified)	18%	89µM*	-5%	3%	1	/
CC(=O)c1cccc(N2C(=NC(=O)COc3ccccc3)SC3CS(=O)(=O)CC32)c1 (stereo unspecified)	18%	?	0%	24µM*	-23	-19%
COc1cc2c(cc1OC)[C@@H]1O[C@](CCCCN3C(=O)c4ccccc4C3=O)(C2)Oc2cc(C)n(-c3ccccc3)c(=O)c21	/	/	-5%[12.7 µM]	/	/	9%[22.9 µM]
S=c1[nH]nc(-c2ccc(Br)cc2)n1-c1ccc(Br)cc1	20%	-31%	-9%	-23%	9	-12%
CCOc1cccc(OCCOCCNC(C)(C)C)c1	-51%	22µM*	8%	0%	9	45µM*
CCC1C/C(=C/c2ccco2)C(=O)/C(=C/c2ccco2)C1 (stereo unspecified)	/	/	1%	/	/	28µM*
Cc1cc(C)c(C(=O)O)c(CC(C)(C)C(=O)O)c1	16%	-6%	1%	-5%	-1	-6%
C#CCOCCOCCOCCNc1nc(N2CCN(C(=O)[C@H](CCC(=O)O)n3cc(C(N)[C@H](C)CC)nn3)CC2)nc(N2CCN(C(=O)[C@H](Cc3ccc(O)cc3)n3cc(C(N)[C@H](C)CC)nn3)CC2)n1 (stereo partly specified)	76%	40µM*	3%	-14%	-9	50µM*
Cc1ccc(S(=O)(=O)N(CC(=O)NCc2ccncc2)C2CCCCC2)cc1	?	?	-2%	2.7µM*	?	6%
Cc1cccc(N=NC(=S)NNc2cccc(C)c2)c1	45µM*	25µM*	/	?	-6	/
CS(=O)(=O)Nc1cccc(-c2cncnc2-n2ccnc2)c1	/	/	-10%	/	/	/
Cc1cc(N2C(=O)C=CC2=O)c([N+](=O)[O-])cc1C	5.6µM*	6.3µM*	20µM*	6µM*	-56*	56µM*
CCOC(=O)c1c(C)n(-c2ccc(C)cc2)c2ccc(OCC(O)CNCCCO)cc12 (stereo unspecified)	-21%	?	-5%	-6%	15	?
CC1CN(C(=O)Nc2cccc(C(F)(F)F)c2)CC(C)O1 (stereo unspecified)	23%	-7%	-5%	-12%	0	1%
N#C/C(=C\c1ccc(O)c(O)c1)C(=O)N1CCc2ccccc21	?	16µM*	?	6%	-19	8.9µM*
O=C(CSc1nc2[nH]c(=O)cc(O)c2s1)Nc1cc(Cl)cc(Cl)c1	-8%	-18%	-9%	-27%	?	-3%
CC(C)CC1C(=O)N(Cc2cn(CC3CCCCC3)nn2)CCS(=O)(=O)N1Cc1ccc(-c2ccncc2)cc1 (stereo unspecified)	/	/	/	-12%	-8	/
O=C(Nc1ccc([N+](=O)[O-])cc1)c1nc[nH]c1C(=O)NC1CCCCC1	20%	-21%	1%	-8%	?	50µM*
COc1cc(NC(=O)COC(=O)C2CC(O)CN2S(=O)(=O)c2ccc(Cl)cc2)c(C)cc1[N+](=O)[O-] (stereo unspecified)	21%	-26%	/	-4%	5	/
CCOc1ccc(NC(=O)CN2C(=O)NC(C)(c3ccc(OC(F)F)cc3)C2=O)cc1 (stereo unspecified)	24%[57 µM]	-14%	-15%	?	7	2%
COc1ccc(-n2c(=O)c3c4c(sc3n(CC(=O)N3CCCCC3C)c2=O)CCC4)c(OC)c1 (stereo unspecified)	33%	-4%	-6%	/	/	-1%
Cc1nn(-c2nnc(NCc3ccccc3)nn2)c(C)c1Br	?	50µM*	-5%	-7%	0	35µM*
CN1CCN(S(=O)(=O)c2ccc(N(C)Cc3ccc(OC(F)F)cc3)c([N+](=O)[O-])c2)CC1	?	?	-8%	-1%	7	50µM*
CC1(C)NC(=O)N(CC(=O)OCc2cc(=O)n3cc(Br)ccc3n2)C1=O	21%	-3%	4%	5%	2	/
O=C(COC(=O)CCCc1nc2ccccc2s1)NC(=O)NCc1ccco1	4%	?	-13%	-7%	-13	56µM*
SMILES	HP1b binding inh	JMJD2A Tudor	GCN5L2 inh	PLK1 PBD inh	PI5P4K alpha inh	BAZ2B inh
Cc1ccc(NC(=O)N2CC3CCCN3c3ccccc32)c(C)c1 (stereo unspecified)	?	50µM*	13%	/	/	7%
C[C@@H]1C=C(C(=O)NCc2nc3ccccc3[nH]2)O[C@H](OCc2ccc(CO)cc2)C1	28%	-25%	-3%	-17%	-11	0%
Cc1ccc(S(=O)(=O)c2nc(-c3ccccc3)oc2SCC(=O)NC2CCCCC2)cc1	25%	2%	1%	/	/	1%
Cc1ccc(C2/C(=C(/O)c3cnn(-c4ccccc4)c3C)C(=O)C(=O)N2CCN2CCOCC2)o1 (stereo unspecified)	14%	?	-17%	1%	-4	79µM*
Cc1ccc(NC(=S)NC2CCCCC2)cc1S(=O)(=O)N(C)C	-15%	-22%	-9%	?	0	-11%
Clc1ccccc1Cn1nnc2c(N3CCCC3)ncnc21	25%	-9%	-5%	-2%	/	-1%
Cc1cc(Nc2ccc(Br)cc2)n2nc(-c3ccccc3C)nc2n1	24%	-29%	-15%	/	/	-10%
CN(C)c1ccc(Nc2ncnc3sc4c(c23)CCCC4)cc1	22µM*	25µM*	-12%	/	/	32µM*
CCn1c(Cc2cccc3ccccc23)nnc1SCC(=O)Nc1nccs1	26%	79µM*	-1%	-1%	3	6%
Cc1nn(-c2ccccc2)c(Cl)c1/C=N/Nc1ccc(Cl)c(C(=O)O)c1	?	?	-7%	?	7	?
Cc1nc(NC(=O)c2ccccc2)sc1-c1csc(Nc2ccc(Cl)cc2Cl)n1	/	/	-13%	/	/	50µM*
O=C(Nc1ccccc1)c1cccc(S(=O)(=O)NC2CCCC2)c1	23%	-4%	-14%	-5%	10	-5%
CCC(C)[C@H]1CNCCN1CCc1cc(C(F)(F)F)cc(C(F)(F)F)c1 (stereo partly specified)	26%	-35%	-20%	-5%	4	50µM*
CC(=O)Nc1ccnn1C1CCN(C(=O)c2cccc(C)c2C)CC1	54%	-3%	-7%	-8%	1	-15%
COC(=O)c1ccc(NC(=O)CSc2cn(CC(=O)N3CCCCCC3)c3ccccc23)cc1	28%	-13%	-12%	/	/	-26%
COc1ccccc1CCNC(=O)C1CCC(=O)N(Cc2cccc(F)c2)C1 (stereo unspecified)	15%	?	-14%	30µM*	7	6%
